From PubChem BioAssay AID1321 (The Scripps Research Institute Molecular Screening Center, 2008)
Out of some 220,000 compounds screened, about 2,600 (1.2%) were called active. This is one part of a sample in which actives are shown more often than they occur.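 Rule for the calls: active = activation above the mean of all tested compounds plus 3 SD, set per screening run (cut at about 8.8% in these data); inactive = the rest.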

target: Wee1-like protein kinase (Homo sapiens) (UniProt P30291); assay: Wee1 degradation inhibitors, primary screen, cell-based, HeLa, Wee1K328M-luciferase, luminescence (AID 1321); conditions: HeLa Luc-Wee1K328M stability, at 5 µM, stronger effect = higher value, 100% = proteasome inhibitor MG132 effect;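 note: cells exposed to compound for 20 h before luminescence read; 0% = DMSO alone and 100% = MG132 at 30 µM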

Reporter increase, inactive:
CCCC1CCC(=NNC(=S)NCCc2ccccc2)CC1 (stereo unspecified) -0.9%, O=C(CCCl)Nc1ccc(S(=O)(=O)NCc2ccco2)cc1 4.12%, O=C(Cc1ccccc1)NCc1ccc(F)cc1 0.79%, S=c1nc2ccccc2c2nc(-c3cccnc3)[nH]n12 1.58%, COCC(C)OC(=O)c1c(N)n(CCCN2CCOCC2)c2nc3ccccc3nc12 (stereo unspecified) -0.94%, CC(C)CNC(=O)C(=O)NCc1ccccc1 -2.69%, O=[N+]([O-])c1cccc2ncccc12 -1.36%, C/C(CC(=O)NC(C)c1ccccc1)=N\NC(N)=S (stereo unspecified) -1.77%, O=C(Cn1cnc2ccccc2c1=O)Nc1cccc(S(=O)(=O)N2CCCCC2)c1 -0.22%, CCOP(=O)(OCC)C(Nc1ccc([N+](=O)[O-])cc1)c1ccc(Cl)cc1 (stereo unspecified) 0.66%, COc1ccc(-c2csc(NC3OC(=O)c4ccccc43)n2)cc1 (stereo unspecified) 1.6%, O=C1CC2(CC(c3ccc(Cl)cc3)=NO2)C(=O)N1c1ccccc1 (stereo unspecified) 0.07%, O=C(Cc1cc(=O)[nH][nH]1)N/N=C/c1ccccc1[N+](=O)[O-] -4.24%, O=S(=O)(/N=C(/Nc1ccccn1)c1ccccc1)c1ccc(Cl)cc1 -2.13%, CCOc1cc2c(Cl)ncnc2c(OCC)c1OCC -3.14%, Cc1ccc(NC(=S)NC(=O)c2ccc(-c3ccccc3)cc2)c(C)c1 1.11%, O=C(Nc1ccccc1)c1cccnc1Nc1ccccc1 -2.05%, Nc1c(-c2ccc(F)cc2)cnc2ncnn12 -2.59%, COc1ccc(-c2nnco2)cc1OC -2.71%, COc1ccc(NS(=O)(=O)c2ccc(Oc3c(C#N)cccc3C#N)cc2)cc1 -2.73%, COc1ccc(Nc2cc(Cl)ccc2C(=O)O)cn1 2.84%, CS/C(=C\C(=O)c1ccco1)Nc1ccccc1Cl 6.17%, CCC(=O)Nc1ccc(C(=O)Nc2cccc(OC)c2)cc1 0.16%, CCOC(=O)C1CCN(C(c2cc3cc(C)cc(C)c3[nH]c2=O)c2nnnn2C2CCCCC2)CC1 (stereo unspecified) 1.1%, O=C(O)CCn1cc(/C=C/C(=O)c2ccc(Cl)cc2)c(-c2cccc(Br)c2)n1 -0.48%, O=C1NC(=Nc2ccc(Cl)cc2)SC1Cc1cccc(Cl)c1Cl (stereo unspecified) -1.02%, CC(=O)c1cc(C#N)c(SCC(=O)C(C)(C)C)nc1C 0.58%, COc1ccc2oc(=O)c(C(=O)N3CCN(c4ccccc4F)CC3)cc2c1 -2.32%, CCN(CC)CCNC(=O)CCCCCn1c(=O)[nH]c2cc(C(=O)OC)ccc2c1=O -1.39%, COc1ccccc1NC(=O)C1=C(C)Nc2nc3ccccc3n2C1c1cccs1 (stereo unspecified) 5.69%, Cc1[nH]n(C)c(=O)c1N=Nc1ccc(S(C)(=O)=O)cc1 1.89%, CC(C)(C)c1ccc(/C=C/C(=O)NC2CCS(=O)(=O)C2)cc1 (stereo unspecified) 2.93%, O=c1ccnc(Nc2ccc(Cl)cc2)[nH]1 1.16%, COc1cc2[nH]c(=S)n(Cc3ccc(C)o3)c(=O)c2cc1OC 3.12%, O=C(O)c1cc(Cl)c(Cl)cc1C(=O)Nc1cccc2ncccc12 -2.37%, C=CCOc1ccc(Cl)cc1CNCCCN1CCOCC1 -1.69%, O=C(N/N=C/c1ccc(OCc2ccccc2)cc1)c1ccc(O)cc1 -1.31%, Fc1ccccc1/C=N/n1c(-c2cccnc2)n[nH]c1=S 0.63%, Cc1ccc(CC2CC(=O)N(c3nc(C)cc(C)n3)C2=O)cc1 (stereo unspecified) -2.45%, CN(c1cccc(NC(=O)Nc2ccc(Cl)cc2)c1)S(C)(=O)=O 4.1%, CC(NS(=O)(=O)c1ccccc1)c1n[nH]c(=S)n1-c1ccccc1 (stereo unspecified) 0.56%, Cn1c(=O)c2c(nc(N3CCCCCC3)n2CC(=O)c2ccc(Br)cc2)n(C)c1=O -1.77%, CC(=O)Nc1ccc(OCC(=O)NCc2ccc(C)cc2)cc1 -0.21%, COc1ccc(Cl)cc1NC(=O)CCN1CCOCC1 -3.24%, Cc1ccc(NC(=O)/C(=C\c2ccccc2)NC(=O)c2ccco2)cc1 2.36%, CN(CCN1CCOCC1)Cc1nc(-c2ccc3c(c2)OCO3)no1 1.41%, COc1ccc(NC(=O)c2cn(-c3ccccc3)nc2SC)cc1 -2.29%, Cc1cccc(C(=O)c2cccc(C)c2)c1 -0.47%, O=[N+]([O-])C(=c1ccc2c(c1)N1C3=C(CCCC3)CC3CCCCC31N=2)[N+](=O)[O-] (stereo unspecified) -2.36%, CCN(CC)CCNCC(=O)Nc1ccc(Oc2ccccc2)cc1 2.79%, Cc1ccc(S(=O)(=O)NC(=O)Nc2nc(-c3ccc(F)c(F)c3)cs2)cc1 7.86%, CC(C)n1c(=S)[nH]c2cc(C(F)(F)F)ccc21 -2.42%, Fc1ccc(Nc2nnns2)cc1 -1.03%, COc1cccc(/C=N\Nc2nncc(-c3ccccc3)n2)c1 0.25%, CCOc1ccccc1NC(=O)C1CCN(S(=O)(=O)c2c(C)nn(C)c2C)CC1 -1.78%, CN1CCc2nc(SC(C(=O)O)c3ccccc3)c(C#N)c(-c3cccs3)c2C1 (stereo unspecified) -1.79%, CC(=O)Nc1nc(C)c(-c2csc(Nc3ccc(S(N)(=O)=O)cc3)n2)s1 -1.97%, CC(C)=NN1C(=O)c2ccccc2NC1(C)C 2.65%, Cc1ccc(Cl)c(OCC(=O)NN2CCN(C)CC2)c1 -4.89%, Cc1nnc2n1N=C(c1ccc3c(c1)NC(=O)CO3)CS2 -1.74%, Cc1nnc(C)c2c(C)n(N)c(C)c12 3.05%, CC(C)c1cc(CN2CCOCC2)cc(C(C)C)c1O 1.64%, CC1(C)CC(N2CCN(C(c3ccccc3)c3ccccc3)CC2)=CC(=[N+]2CCCCC2)C1 -0.62%, Cc1cccc(OCC(=O)NC(=S)Nc2ccccc2N2CCOCC2)c1 0.28%, CN(CCC1CCOCC1)Cc1cn[nH]c1-c1ccc(-c2ccccc2)cc1 -2.58%, C/C(=N\Nc1cccc(C(=O)O)c1)c1ccc2c(c1)Nc1ccccc1S2 2.58%, CC1(c2ccccc2)CC(C)(C)N(C(=O)c2cc([N+](=O)[O-])cc([N+](=O)[O-])c2)c2ccccc21 (stereo unspecified) -3.96%, COC(=O)C1=C(N)Oc2cc(C)[nH]c(=O)c2C1c1ccc(Cl)cc1 (stereo unspecified) -0.92%, Cc1cc(C)c(C)c(S(=O)(=O)N[C@@H](C)C(=O)OC(C)C(=O)NC(N)=O)c1C (stereo partly specified) -2.95%, O=C(Nc1nc2ccccc2s1)c1ccc2c(c1)OCO2 -1.51%, CCN(CC(=O)NC1CCS(=O)(=O)C1)S(=O)(=O)c1ccccc1 (stereo unspecified) -0.95%, COc1ccc(/C=N/NC(=O)CNC(=O)c2ccc(S(=O)(=O)N3CCCC3)cc2)c(OC)c1 0.74%, CC(C)Oc1ccc(C(=O)NC(C)(C)CO)cc1 -0.33%, O=C(Nc1ccccc1)Nc1ccc(C(F)(F)F)cn1 0.31%, Cc1cccc(C2C3=C(CCCC3=O)N=C3c4ccccc4C(=O)C32)c1 (stereo unspecified) 2.45%, CCn1c(SCC(=O)N/N=C/c2ccccc2OCC(=O)O)nnc1-c1ccc(C(C)(C)C)cc1 0.66%, COc1cccc(OCC(=O)Nc2ccccc2C(N)=O)c1 0.36%

Reporter increase, active:
CCc1ccc2oc(-c3ccc(N)cc3)nc2c1 18.6%, CCN(CC(=O)NC(=O)NCc1ccccc1)Cc1nc2ccccc2c(=O)[nH]1 10.5%, COc1ccc(CS(=O)/C(Cl)=C(/Cl)C(=O)Nc2ccc(OC)nc2)cc1 (stereo unspecified) 17.4%, COc1cc(NC(=O)COc2ccccc2Cl)ccc1NC(=O)C(C)C 9.65%, O=C(N/N=C/c1ccco1)c1csc2c1CCCC2 9.05%, O=C(NCCCNCc1ccccc1)c1ccc(/C=N/O)nc1 11.4%, CCOc1ccc(CN(Cc2ccco2)C(c2cccs2)c2nnnn2C(C)(C)C)cc1 (stereo unspecified) 9.99%, Cc1ccc(S(=O)(=O)/N=C(/Nc2ccccn2)c2ccc(Cl)cc2)cc1 11.1%, CN1CCN(C(c2cc3cc4c(cc3[nH]c2=O)OCCO4)c2nnnn2C2CCCC2)CC1 (stereo unspecified) 11.8%, COc1cccc(N(CC(=O)Nc2cccc(F)c2)S(C)(=O)=O)c1 8.9%, Cn1c(NN)nc2sc3c(c2c1=O)CCC3 11.1%, O=C(CSc1ccc(/C=N/NC(=O)c2cccc(F)c2)o1)Nc1ccccc1 9.46%, CC(C)(C)NC(=O)CN(C(=O)c1csnn1)c1ccccc1-c1ccccc1 10.2%, CCOc1ccc(NC(=S)NC(=O)/C=C/c2ccc(OC)cc2)c([N+](=O)[O-])c1 9.57%, CC(C)(C)c1ccc(C(=O)NCc2nnc(SCC(=O)N3CCCc4ccccc43)n2-c2ccccc2)cc1 9.34%, O=C(NNc1ccccc1Cl)C(O)(c1cccc(C(F)(F)F)c1)c1cccc(C(F)(F)F)c1 16.5%, CC(OC(=O)c1ccc(NS(=O)(=O)c2ccc3[nH]c(=O)[nH]c3c2)cc1)C(=O)Nc1cccc(Cl)c1Cl (stereo unspecified) 24.1%, O=C(COC(=O)c1ccccc1SCC(=O)NC1CCCCC1)NC1CCCCC1 11.2%, Cc1ccc(NC(=S)Nc2ncccc2C)c(C)c1 11.8%
